Hits are enriched below; roughly 1.4% of the tested compounds scored in any of these assays.
UHRF1 MBD2 ctr: UHRF1 methylated DNA binding inhibitors, primary screen, counter-screen for MBD2 inhibitor project, biochemical, TR-FRET, human UHRF1, single concentration | hit rate 0.75% among 370,000 | inhibition, % at 4.4 µM | UHRF1 binding to methylated oligo; in the data active means inhibition above about 21%;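 further: UHRF1 SRA domain binding a hemimethylated CpG hairpin DNA probe; 0% = median of test compound wells and 100% = reference inhibitor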
Target sequence (Q96T88 whole entry, looked up, the tested form may be a part): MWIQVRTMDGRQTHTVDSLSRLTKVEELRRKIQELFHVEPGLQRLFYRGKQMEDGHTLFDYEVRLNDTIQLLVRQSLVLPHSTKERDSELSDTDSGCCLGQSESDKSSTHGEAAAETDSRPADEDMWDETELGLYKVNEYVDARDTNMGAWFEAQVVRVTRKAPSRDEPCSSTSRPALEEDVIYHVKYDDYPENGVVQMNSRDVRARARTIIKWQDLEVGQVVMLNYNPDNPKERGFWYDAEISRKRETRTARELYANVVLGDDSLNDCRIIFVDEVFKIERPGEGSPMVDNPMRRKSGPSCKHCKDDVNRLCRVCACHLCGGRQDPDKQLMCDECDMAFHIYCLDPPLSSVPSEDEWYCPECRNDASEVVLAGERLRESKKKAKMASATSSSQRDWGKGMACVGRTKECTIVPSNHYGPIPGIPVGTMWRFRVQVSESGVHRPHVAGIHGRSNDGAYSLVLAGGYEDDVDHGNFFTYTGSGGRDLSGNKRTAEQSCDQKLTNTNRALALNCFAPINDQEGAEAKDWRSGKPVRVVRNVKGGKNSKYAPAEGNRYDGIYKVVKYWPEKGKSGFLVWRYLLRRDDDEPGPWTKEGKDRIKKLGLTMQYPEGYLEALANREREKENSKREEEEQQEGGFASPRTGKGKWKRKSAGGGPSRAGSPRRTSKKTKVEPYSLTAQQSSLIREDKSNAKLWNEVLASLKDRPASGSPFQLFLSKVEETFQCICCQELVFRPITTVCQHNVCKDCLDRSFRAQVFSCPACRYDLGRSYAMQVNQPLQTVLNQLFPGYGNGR
LEDGF integ inh: blockers of LEDGF/p75-dependent integrase strand transfer – biochemical, TR-FRET, high throughput, primary screen; HIV-1 integrase (with human LEDGF/p75); inhibition, % at 3.7 µM; TR-FRET IN-LEDGF/p75 DNA integration, Eu/Cy5; hit rate 0.64% among 370,000;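 active means inhibition above the screen-wide mean plus 3 SD, cut at about 13% in these data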;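 further: signal is the Cy5 over europium emission ratio at 671 and 618 nm; 0% = plate median of compound wells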
MBD2 inh: inhibitors of MBD2 binding to methylated DNA, primary screen, biochemical, TR-FRET, DNA-binding domain, human. MBD2 binding to methylated oligonucleotide. inhibition, % at 4.4 µM. hit rate 0.31% among 370,000. AID 686964, 2013; in the data active means inhibition above about 13%
CASP6 VEID inh: human caspase-6 inhibitors, primary screen, biochemical, VEID-R110 fluorescence, single point, set 2; P55212; purified caspase-6, Z-VEID-R110 cleavage fluorescence; inhibition, % at 12.5 µM; hit rate 0.53% among 350,000; AID 686996, 2013;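 active means mean inhibition across replicates at least about 35%, with every replicate also reaching that limit, limit read from the data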;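 further: 0% = median of neutral control wells and 100% = no fluorescence left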
IN multimer act: HIV-1 IN multimer formation enhancers, counter-screen for LEDGF/p75 integration inhibitor project, biochemical, TR-FRET; shares compounds with LEDGF integ inh; TR-FRET HIV-1 integrase multimerization; activation, % at 7.7 µM; hit rate 17% among 2,000; in the data active means activation above about 8.9%
TR-FRET interf: TR-FRET optical interference artefacts, confirmation, artefact control for LEDGF/p75-dependent integration inhibitor project, biochemical, HIV-1 IN multimerization | shares compounds with LEDGF integ inh | TR-FRET optical interference counterscreen | inhibition, % at 7.7 µM | 2,000 tested, under 10 active | AID 1053135, 2014;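 active means inhibition above the mean over all tested compounds plus 3 SD, which no compound reached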;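 further: 0% = integrase with antibodies and DMSO and 100% = antibodies without integrase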
LEDGF integ conf: inhibitors of HIV-1 IN-LEDGF/p75 DNA integration, confirmation, biochemical, TR-FRET. inhibition, % at 3.7 µM. hit rate 36% among 2,000. TR-FRET LEDGF/p75-dependent HIV-1 integration. shares compounds with LEDGF integ inh. AID 1053136, 2014; in the data active means inhibition above about 14%
Active calls of the source: *.

For O=C(Cn1c(=O)n(Cc2ccco2)c(=O)c2c3c(sc21)CCCC3)Nc1ccccc1 the results were UHRF1 MBD2 ctr 3, LEDGF integ inh 3 and MBD2 inh 5.
Screening O=C(Nc1cccs1)Nc1ccccc1Cl returned UHRF1 MBD2 ctr -2, LEDGF integ inh 15*, MBD2 inh 0, IN multimer act 4, TR-FRET interf -20 and LEDGF integ conf 6.
For COc1ccc(S(=O)(=O)Nc2ccc3c(c2)C(=O)N([C@H](C)CO)C[C@H](C)[C@@H](CN(C)C(=O)CCCN(C)C)OCCCC[C@H](C)O3)cc1 the results were CASP6 VEID inh -17.
`COc1ccc(NC(=O)Nc2ccc3c(c2)[C@H]2C[C@H](CC(=O)N4CCc5ccccc5C4)O[C@H](CO)[C@H]2O3)cc1` gave CASP6 VEID inh -1.
`COc1ccc(N)c2c1OCCC2=O` gave UHRF1 MBD2 ctr 7, LEDGF integ inh 19*, MBD2 inh -3, IN multimer act -1, TR-FRET interf 2 and LEDGF integ conf -5.
Screening CN1C(=O)N(C)c2cccc3cccc1c23 returned UHRF1 MBD2 ctr -2, LEDGF integ inh -4, MBD2 inh 0 and CASP6 VEID inh 0.
Screening CO[C@@H]1CN(C)C(=O)c2cc(NC(=O)Nc3ccc4c(c3)OCO4)ccc2OC[C@H](C)NC[C@H]1C returned CASP6 VEID inh -2.
Screening O=C(NN=C1CCCC1)c1n[nH]c2c1CCCC2 returned UHRF1 MBD2 ctr -4, LEDGF integ inh -3, MBD2 inh -1 and CASP6 VEID inh 1.
Screening CO[C@@H]1CN(C)C(=O)c2ccc(NC(=O)CC(F)(F)F)cc2OC[C@H](C)N(C(C)=O)C[C@@H]1C returned CASP6 VEID inh 1.
Screening Nc1ccc(N2CCOCC2)c2nonc12 returned UHRF1 MBD2 ctr 30*, LEDGF integ inh 22*, MBD2 inh 19*, CASP6 VEID inh 83*, IN multimer act 6, TR-FRET interf -21 and LEDGF integ conf 8.
Screening CC(=O)OCC1=C(C(=O)O)N2C(=O)C(NC(=O)c3ccc(F)cc3)C2SC1 (configuration not stated) returned UHRF1 MBD2 ctr -1, LEDGF integ inh 0, MBD2 inh 1 and CASP6 VEID inh 4.
O=C(Nc1ccc(F)cc1)NC1CCN(Cc2nnnn2Cc2ccco2)CC1 was read as UHRF1 MBD2 ctr 19, LEDGF integ inh 14*, MBD2 inh 9, IN multimer act -1, TR-FRET interf 4 and LEDGF integ conf -1.
Screening Cc1cccc2cc(CN(Cc3ccc(F)cc3)C(=O)N3CCOCC3)c(=O)[nH]c12 returned UHRF1 MBD2 ctr 1, LEDGF integ inh 14*, MBD2 inh 2, CASP6 VEID inh -2, IN multimer act 0, TR-FRET interf -1 and LEDGF integ conf -13.
Screening COc1ccc(NC(=O)N(C)C[C@@H]2Oc3ccc(NC(=O)Cc4ccccc4)cc3C(=O)N([C@H](C)CO)C[C@@H]2C)cc1 returned CASP6 VEID inh 0.
O=C(Cc1ccc(Br)cc1)NNC(=O)c1cccs1 was read as UHRF1 MBD2 ctr -2, LEDGF integ inh 14*, MBD2 inh 3, CASP6 VEID inh 0, IN multimer act 0, TR-FRET interf 0 and LEDGF integ conf 0.
CC(=O)c1c(C)oc2c1cc(NS(=O)(=O)c1ccc(C(=O)O)cc1)c1ccccc12 was read as UHRF1 MBD2 ctr -2, LEDGF integ inh -2, MBD2 inh -2 and CASP6 VEID inh 15.
`C/C=C/c1cnc2c(c1)C(=O)N([C@@H](C)CO)C[C@H](C)[C@@H](CN(C)C(=O)Nc1ccc(OC)cc1)O2` gave CASP6 VEID inh 2.
Screening C[C@@H]1CN([C@H](C)CO)C(=O)c2cc(NC(=O)Cc3ccccc3)ccc2O[C@@H](C)CCCCO[C@@H]1CN(C)C(=O)Cc1ccccc1 returned CASP6 VEID inh 1.
O=C(O)CCCC(=O)Nc1ccc(N2CCCC2)cc1 was read as UHRF1 MBD2 ctr 21*, LEDGF integ inh 14*, MBD2 inh -2, IN multimer act 12*, TR-FRET interf -62 and LEDGF integ conf 13.
For CCCC(=Nc1ccc(N)cc1)C1=C(O)C(C(=O)OC)C(C)(C)CC1=O (configuration not stated) the results were UHRF1 MBD2 ctr 17, LEDGF integ inh 54*, MBD2 inh 3, IN multimer act 21*, TR-FRET interf -75 and LEDGF integ conf 5.
For COc1ccccc1NC(=O)Nc1ccc2c(c1)C(=O)N(C)C[C@H](OC)[C@@H](C)CN[C@@H](C)CO2 the results were CASP6 VEID inh 1.
For COc1ccc(C(C)(NC(C)=O)c2nc(-c3cccc(C(F)(F)F)c3)cs2)cc1 (configuration not stated) the results were UHRF1 MBD2 ctr -1, LEDGF integ inh 16*, MBD2 inh 0, CASP6 VEID inh 3, IN multimer act -1, TR-FRET interf 3 and LEDGF integ conf -9.
For O=C(O)[C@H]1[C@H](CO)[C@H]2Cn3c(ccc(-c4cncnc4)c3=O)[C@H]2N1C(=O)C1CCCCC1 the results were CASP6 VEID inh 1.
O=C(O)c1c2c(nc3ccc(F)cc13)CCC2 was read as CASP6 VEID inh 27.
COc1nc(C)cc(C)c1S(=O)(=O)c1ccc(Cl)cc1 was read as UHRF1 MBD2 ctr 2, LEDGF integ inh 2, MBD2 inh 0 and CASP6 VEID inh -7.
`C[C@H](CO)N1C[C@H](C)[C@H](CN(C)Cc2ccc(F)cc2)OCc2ccccc2-c2ccccc2C1=O` gave CASP6 VEID inh 0.
CCSc1nc2[nH]ncc2c(=O)[nH]1 was read as UHRF1 MBD2 ctr 0, LEDGF integ inh -1 and MBD2 inh -1.

Screening data as filed in PubChem.
